Assay [1] is described as follows: qHTS assay to identify small molecule antagonists of the retinoid-related orphan receptor gamma (ROR-gamma) signaling pathway - cell viability counter screen (AID 1159520). Further: nearly all actives have a fitted effect of over 50% in size. Further: potency means the concentration at half of the fitted maximal effect. The essentials:
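Tet-on ROR gamma CHO cells (1,000/well) were plated 4 hr, given compounds in DMSO for 2 hr at 37 C, then induced with 1 uM final doxycycline for 16 hr. Viability was read as ATP by CellTiter-Glo luminescence after 30 min.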
(Quantitative high-throughput screening tests each substance at several concentrations.)

Assay [2] is described as follows: qHTS assay to identify small molecule agonists of the AP-1 signaling pathway - cell viability counter screen (AID 1159525; calls by dose curve; further: nearly all actives have a fitted effect of over 55% in size; further: potency means the concentration at half of the fitted maximal effect). The method, boiled down:
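ME-180 AP-1-bla, 2500 cells/well, Opti-MEM + 0.5% dialyzed FBS; overnight 37 °C; cpd 15-pt titration, 5 h 37 °C; CellTiter-Glo 30 min RT; luminescence read; normalised to TOAB and DMSO controls.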

The nature of assay [3]: qHTS assay to identify small molecule agonists of the AP-1 signaling pathway (AID 1159526; calls by dose curve; further: potency means the concentration at half of the fitted maximal effect).
For assay [4], the target named is Retinoic acid receptor RXR-alpha (Homo sapiens) (UniProt P19793). Kind of assay: qHTS assay to identify small molecule agonists of the RXR signaling pathway (AID 1159527; calls by dose curve; further: nearly all actives have a fitted effect of over 35% in size). The method, boiled down:
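16 hr incubation of compound-treated RXR-alpha-UAS-bla HEK 293T cells (2% charcoal-stripped FBS, 37 C) preceded a 2 hr room-temperature LiveBLAzer FRET substrate step and blue/green fluorescence measurement.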

Assay [5] can be described thus: qHTS assay to identify small molecule agonists of the peroxisome proliferator-activated receptor delta (PPARd) signaling pathway - cell viability counter screen (AID 743211). Further: nearly all actives have a fitted effect of over 55% in size. Further: potency means the concentration at half of the fitted maximal effect. The essentials:
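qHTS cell viability: PPARd-bla HEK293H; 17 h cpd, 37C; CellTiter-Glo, luminescence at 30 min RT.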

Assay [6] has as its target Peroxisome proliferator-activated receptor delta (Homo sapiens) (UniProt Q03181). Kind of assay: qHTS assay to identify small molecule agonists of the peroxisome proliferator-activated receptor delta (PPARd) signaling pathway (AID 743212; calls by dose curve). The method, boiled down:
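A PPARd-bla HEK293H line with beta-lactamase under an Upstream Activator Sequence is treated with compounds at 37 C. Substrate loading for 2 h at room temperature precedes the fluorescence measurement.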

For assay [7], the target named is Bile acid receptor (Homo sapiens) (UniProt Q96RI1). Kind of assay: qHTS assay to identify small molecule agonists of the farnesoid-X-receptor (FXR) signaling pathway (AID 743220; active means well fitted activation curve with a large enough effect in the signal ratio in the repeat runs, not every such curve was filed as active; the % refers to the signal ratio). The essentials:
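Beta-lactamase reporter under UAS control in GeneBLAzer FXR HEK 293T cells (5000/well) measured with LiveBLAzer FRET substrate after 2 h at room temperature. Compound exposure lasted 16 h at 37C.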

Assay [8] is described as follows: qHTS assay to identify small molecule antagonists of the farnesoid-X-receptor (FXR) signaling pathway - cell viability counter screen (AID 743221; active means well fitted cell-killing curve with a large enough effect in the repeat runs, not every such curve was filed as active; further: nearly all actives have a fitted effect of over 50% in size; further: potency means the concentration at half of the fitted maximal effect). The essentials: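 After a 5 h settling period, FXR-bla HEK 293T cells receive compound and chenodeoxycholic acid (50 uM final) and incubate 16 h at 37 C; CellTiter-Glo luminescence, read after 30 min at room temperature, reports cell viability.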

The nature of assay [9]: qHTS assay to identify small molecule agonists of the vitamin D receptor (VDR) signaling pathway - cell viability counter screen (AID 743224). Further: nearly all actives have a fitted effect of over 50% in size. Further: potency means the concentration at half of the fitted maximal effect. The essentials: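 Plated VDR-bla cells (4 h, 37C) received compound, incubated 16 h, then LiveBLAzer substrate 2 h RT; CellTiter-Glo added afterwards, luminescence read at 30 min.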
In assay [10] the target is Nuclear receptor ROR-gamma (Homo sapiens) (UniProt P51449). Description: qHTS assay to identify small molecule antagonists of the retinoid-related orphan receptor gamma (ROR-gamma) signaling pathway (AID 1159521; further: nearly all actives have a fitted effect of over 50% in size; further: potency means the concentration at half of the fitted maximal effect). The essentials:
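Decreased RORE-driven luciferase luminescence indicates antagonism. Tet-on RORγ CHO cells received compound, then 1 uM final doxycycline 2 h later; signal read after 16 h incubation.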

Assay [11] is described as follows: qHTS assay to identify small molecule antagonists of the peroxisome proliferator-activated receptor delta (PPARd) signaling pathway - cell viability counter screen (AID 743213). Further: nearly all actives have a fitted effect of over 50% in size. Further: potency means the concentration at half of the fitted maximal effect. The method, boiled down: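 PPARd-bla HEK293H cells (3000/well) got compound plus 300 nM L165041 agonist for 17 h at 37 C. Viability in the same wells came from CellTiter-Glo luminescence after 30 min at room temperature.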

Assay [12] can be described thus: qHTS assay to identify small molecule antagonists of the vitamin D receptor (VDR) signaling pathway - cell viability counter screen (AID 743225). Further: nearly all actives have a fitted effect of over 50% in size. Further: potency means the concentration at half of the fitted maximal effect. The method, boiled down: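 Parallel cytotoxicity test: VDR-UAS-bla HEK 293T, 3 nM (final) 1-alpha,25-dihydroxyvitamin D3 with test compound, 16 h, 37C. Endpoint is CellTiter-Glo luminescence in the same wells.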
Assay [13] is described as follows: qHTS assay to identify small molecule agonists of the farnesoid-X-receptor (FXR) signaling pathway - cell viability counter screen (AID 743218). Further: nearly all actives have a fitted effect of over 45% in size. Further: potency means the concentration at half of the fitted maximal effect. The essentials:
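Parallel cytotoxicity test: compound-treated (16 h, 37 C) HEK 293T FXR-bla reporter cells were lysed with CellTiter-Glo and luminescence recorded.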

In assay [14] the target is Vitamin D3 receptor (Homo sapiens) (UniProt P11473). Kind of assay: qHTS assay to identify small molecule agonists of the vitamin D receptor (VDR) signaling pathway (AID 743222; calls by dose curve). The method, boiled down: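 In VDR-bla cells, compound-induced beta-lactamase expression is quantified by FRET substrate fluorescence. Treatment lasts 16 h at 37C; substrate develops 2 h at room temperature.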

The target is the same in assay [15]. Kind of assay: qHTS assay to identify small molecule antagonists of the vitamin D receptor (VDR) signaling pathway (AID 743223; active means well fitted inhibition curve with a large enough effect in the signal ratio in the repeat runs, not every such curve was filed as active; the % refers to the signal ratio; further: potency means the concentration at half of the fitted maximal effect). The method, boiled down: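 Reporter line VDR-bla; stimulus 1alpha,25-(OH)2 vitamin D3, 3 nM final; compound co-addition, 16 h 37C/5% CO2; LiveBLAzer B/G substrate 2 h RT; fluorescence intensity.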
Assay [16] addresses Peroxisome proliferator-activated receptor delta (Homo sapiens) (UniProt Q03181). Kind of assay: qHTS assay to identify small molecule antagonists of the peroxisome proliferator-activated receptor delta (PPARd) signaling pathway (AID 743215; active means well fitted inhibition curve with a large enough effect in the signal ratio in the repeat runs, not every such curve was filed as active; the % refers to the signal ratio;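 further: cells stimulated with agonist L165041 at 300 nM final during compound exposure; series mostly up to about 62 µM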). The essentials:
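HEK293H UAS-bla, PPARd; agonist L165041 300 nM final with cpd in DMSO; 37 C 17 h; FRET substrate, RT 2 h; fluorescence intensity.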

The target in assay [17] is Bile acid receptor (Homo sapiens) (UniProt Q96RI1). Kind of assay: qHTS assay to identify small molecule antagonists of the farnesoid-X-receptor (FXR) signaling pathway (AID 743217; active means well fitted inhibition curve with a large enough effect in the signal ratio in the repeat runs, not every such curve was filed as active; the % refers to the signal ratio; further: potency means the concentration at half of the fitted maximal effect). The essentials:
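GeneBLAzer FXR-UAS-bla HEK 293T, CDCA-stimulated (50 uM final). Compound treatment 16 h, 37 °C. Detection: beta-lactamase cleavage of B/G FRET substrate, fluorescence.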

Here are results for 24 molecules from PubChem BioAssay (Tox21).

“And” between values parts separate entries of the source, which are not always exact repeats. Equal values may be shown once. Records with an inconclusive call do not appear. The source made the active and inactive calls. Unless noted, the call rests on the fitted dose curve; in most records, active means well fitted curve in the direction sought with a large enough effect in the repeat runs; inconclusive means weak or mixed curves; inactive means no such curve, though single readings can be large; an effect the other way counts as inactive or inconclusive.

Vitamin D3 receptor (Homo sapiens), sequence (P11473 whole entry, looked up): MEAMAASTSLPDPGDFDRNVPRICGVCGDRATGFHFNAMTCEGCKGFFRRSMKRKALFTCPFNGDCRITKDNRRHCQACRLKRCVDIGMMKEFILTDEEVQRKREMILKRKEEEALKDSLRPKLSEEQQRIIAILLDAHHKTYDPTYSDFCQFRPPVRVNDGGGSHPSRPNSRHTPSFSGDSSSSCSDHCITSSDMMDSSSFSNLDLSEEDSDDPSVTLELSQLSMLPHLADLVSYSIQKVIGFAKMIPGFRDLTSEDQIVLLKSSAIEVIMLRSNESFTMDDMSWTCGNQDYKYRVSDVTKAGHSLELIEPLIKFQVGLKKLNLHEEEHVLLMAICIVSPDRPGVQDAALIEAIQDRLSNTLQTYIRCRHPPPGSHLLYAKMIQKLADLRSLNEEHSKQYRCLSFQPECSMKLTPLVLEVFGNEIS
Retinoic acid receptor RXR-alpha (Homo sapiens), sequence (P19793 whole entry, looked up): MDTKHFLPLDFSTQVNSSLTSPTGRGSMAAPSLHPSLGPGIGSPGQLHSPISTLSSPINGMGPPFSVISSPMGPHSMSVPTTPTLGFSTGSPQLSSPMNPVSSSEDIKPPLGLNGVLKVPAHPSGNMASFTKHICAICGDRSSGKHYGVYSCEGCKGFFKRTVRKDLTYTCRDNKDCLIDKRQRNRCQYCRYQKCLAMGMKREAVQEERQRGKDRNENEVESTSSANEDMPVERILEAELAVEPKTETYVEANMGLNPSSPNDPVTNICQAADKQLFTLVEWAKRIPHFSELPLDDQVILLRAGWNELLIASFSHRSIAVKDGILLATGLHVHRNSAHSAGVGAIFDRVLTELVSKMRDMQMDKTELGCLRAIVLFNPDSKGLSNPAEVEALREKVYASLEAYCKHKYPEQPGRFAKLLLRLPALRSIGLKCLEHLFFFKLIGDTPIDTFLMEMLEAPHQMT
Peroxisome proliferator-activated receptor delta (Homo sapiens), sequence (Q03181 whole entry, looked up): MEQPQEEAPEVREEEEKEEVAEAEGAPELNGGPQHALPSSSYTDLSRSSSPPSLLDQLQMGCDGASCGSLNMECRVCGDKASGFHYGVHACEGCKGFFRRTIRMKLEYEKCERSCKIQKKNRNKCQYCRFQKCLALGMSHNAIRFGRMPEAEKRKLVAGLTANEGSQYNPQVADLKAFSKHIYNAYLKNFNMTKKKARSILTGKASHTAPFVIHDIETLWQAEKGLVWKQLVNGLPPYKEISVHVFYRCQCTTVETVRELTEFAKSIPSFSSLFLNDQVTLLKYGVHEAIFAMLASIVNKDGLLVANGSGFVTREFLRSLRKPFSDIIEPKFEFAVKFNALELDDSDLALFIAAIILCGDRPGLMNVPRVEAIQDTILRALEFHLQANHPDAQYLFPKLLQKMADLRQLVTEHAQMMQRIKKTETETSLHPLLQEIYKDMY
Bile acid receptor (Homo sapiens), sequence (Q96RI1 whole entry, looked up): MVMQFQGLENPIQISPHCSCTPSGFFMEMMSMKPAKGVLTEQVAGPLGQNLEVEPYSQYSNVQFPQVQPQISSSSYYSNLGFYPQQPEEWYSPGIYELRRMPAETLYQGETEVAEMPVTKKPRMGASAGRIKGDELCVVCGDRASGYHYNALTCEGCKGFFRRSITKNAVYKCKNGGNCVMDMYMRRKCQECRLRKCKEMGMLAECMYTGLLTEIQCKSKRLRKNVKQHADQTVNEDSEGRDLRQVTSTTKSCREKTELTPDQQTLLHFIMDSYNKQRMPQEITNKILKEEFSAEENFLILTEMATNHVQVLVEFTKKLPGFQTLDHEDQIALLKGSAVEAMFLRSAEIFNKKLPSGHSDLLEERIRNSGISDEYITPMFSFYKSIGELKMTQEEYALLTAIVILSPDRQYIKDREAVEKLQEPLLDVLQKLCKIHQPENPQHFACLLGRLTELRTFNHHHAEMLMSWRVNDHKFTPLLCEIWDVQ

As to `OC(Cc1ccccc1Cl)(Cn1cncn1)C1(Cl)CC1` (stereo unspecified), the Potency result in [1], in assay [2] and in assay [3] was “inactive” in each case. Further, the molecule was classed as inactive in [4].

For `Cc1cccc(OP(=O)(Oc2cccc(C)c2)Oc2cccc(C)c2)c1`, the Potency result in [1], in [2] and in assay [3] was “inactive” in each case. Also, the result in assay [4] was inactive.

For the molecule `N#CCCC(Br)(C#N)CBr` (stereo unspecified), the Potency result in [5], in assay [6] and in [8] was “inactive” each time. The molecule was classed as inactive in assay [7]. Further, the values for the Potency in [9], in assay [1] and in [10] were 43.6 µM (active), 19.3 µM (active) and 21.7 µM (active), respectively.

In the case of `C[C@@H]1O[C@@H](O[C@@H]2C=C3CC[C@@H]4[C@H](CC[C@]5(C)[C@@H](c6ccc(=O)oc6)CC[C@]45O)[C@@]3(C)CC2)[C@H](O)[C@H](O)[C@H]1O`, the Potency is 0.0188 µM (active) in [5]; 0.0119 µM (active) in [11]; 0.0106 µM (active) in assay [8]; 0.0133 µM (active) in [9]; 0.0134 µM (active) in assay [12]; 21.1 µM (active) in assay [1]. Also, in [10], the Potency was 15 µM (active). Further, the Potency entry in assay [3] was “inactive”.

On to `Nc1ccc(Cl)cc1C(=O)c1ccccc1`, for which the Potency result in assay [1], in assay [10] and in [2] was “inactive” each time. Further, the molecule was called inactive in [4].

Regarding `[Cl][Sn]([c]1ccccc1)([c]1ccccc1)[c]1ccccc1`, the Potency in assay [10] is 0.082 µM (active); in assay [2], 10.4 µM (active).

`O=C1c2ccccc2C(=O)C1C(=O)C(c1ccccc1)c1ccc(Cl)cc1` (stereo unspecified): the Potency entry in assay [6], in assay [11], in assay [8], in [14], in assay [15] and in assay [2] was “inactive” throughout. For the same molecule, the Potency is 38.9 µM (active) in [13], 21.9 µM (active) in assay [9] and 5.45 µM (active) in assay [10].

Turning to `CNC(C)Cc1ccc2c(c1)OCO2` (stereo unspecified), the Potency result in [13], in [14], in assay [15], in [12], in assay [1] and in assay [10] was “inactive” in each case. The Potency result in assay [2] is “inactive”.

Regarding `NC(=O)c1ccc(N)nc1`, the Potency in assay [1] is 1.22 µM (active); in [10] it was 0.611 µM (active). Besides, in assay [3], the Potency entry was “inactive”.

As for `Fc1ccc(Oc2ccnc3cc(Cl)cc(Cl)c23)cc1`, the Potency result in assay [6], in [11], in assay [8], in assay [12], in assay [1] and in [10] was “inactive” each time. Besides, the result in [7] was inactive. In addition, the Potency in [9] was 49 µM (active).

For the molecule `COS(=O)(=O)c1ccc(C)cc1`, the Potency entry in assay [10], in assay [2] and in assay [3] was “inactive” each time. In addition, the outcome in assay [4] was inactive.

`CC(C)C(=O)Cl`: the Potency result in assay [1], in assay [2] and in assay [3] was “inactive” throughout.

Take `C[C@]12CC[C@H](O)C[C@H]1CC[C@@H]1[C@@H]2C[C@@H](O)[C@]2(C)[C@@H](C3=CC(=O)OC3)CC[C@]12O`: the Potency result in assay [1], in [10] and in [3] was “inactive” in each case.

Turning to `C[As+](C)(C)CC(=O)[O-]`, the Potency entry in assay [10] and in assay [2] was “inactive” each time. In addition, the Potency in [3] is 43.6 µM (active). The outcome in assay [4] was inactive.

`O=C/C(Cl)=C(/Cl)C(=O)O`: the Potency entry in [5], in [6], in [11], in [8], in [14] and in [9] was “inactive” each time. The Potency entry in [12] and in assay [3] was “inactive” each time. For the same molecule, the Potency in assay [1] was 48.5 µM (active) and 34.4 µM (active); in [10] it was 13.7 µM (active) and 21.7 µM (active).

Turning to `CN(C)S(=O)(=O)N(SC(F)(Cl)Cl)c1ccccc1`, the Potency in assay [5] was 24.5 µM (active); in [11] it was 27.5 µM (active); in assay [13], 38.9 µM (active); in assay [8], 43.6 µM (active); in [9], 15.5 µM (active); in [12] it was 27.5 µM (active). Besides, the results for the Potency in assay [1], in [10] and in [2] were 5.45 µM (active), 4.86 µM (active) and 34.7 µM (active), respectively.

As to `O=[N+]([O-])c1cc([N+](=O)[O-])c2ccccc2c1`, the Potency result in assay [11], in assay [8], in assay [9], in assay [12], in assay [1] and in assay [10] was “inactive” each time.

Consider `Cn1[nH]nnc1=S`, for which the Potency result in assay [10] and in assay [2] was “inactive” in each case. The Potency in [3] was 49 µM (active). The outcome in assay [4] was inactive.

`OC(c1ccc(Cl)cc1)(c1ccc(Cl)cc1)C(Cl)(Cl)Cl`: the Potency entry in assay [6], in assay [11], in assay [16], in assay [8], in assay [14] and in [15] was “inactive” each time. Further, the Potency result in assay [12] and in [2] was “inactive” in each case. For the same molecule, the molecule was classed as inactive in [7]. The Potency in assay [1] is 61.1 µM (active).

For the molecule `CC(C)(C)C(O)C(Oc1ccc(-c2ccccc2)cc1)n1cncn1` (stereo unspecified), the Potency in assay [10] is 27.3 µM (active). The Potency entry in assay [2] was “inactive”.

Turning to `CCS(=O)(=O)c1cccnc1S(=O)(=O)NC(=O)Nc1nc(OC)cc(OC)n1`, the Potency entry in assay [10], in assay [2] and in assay [3] was “inactive” throughout.

As to `CC(=O)c1cc(C(C)(C)C)cc2c1CCC2(C)C`, the Potency result in assay [6], in assay [11], in [16], in [8], in assay [14] and in [15] was “inactive” throughout. Moreover, the Potency result in assay [12], in assay [1], in assay [10] and in assay [2] was “inactive” throughout. For the same molecule, the Potency in assay [9] is 49 µM (active).

Take `C=COCCCl`: the Potency result in assay [10], in assay [2] and in assay [3] was “inactive” in each case. For the same molecule, the result in assay [4] was inactive.

For `O=C(Nc1ccc2[nH]ccc2c1)c1cc2cc(F)ccc2n1Cc1cccc(F)c1`, the Potency in [5] is 24.5 µM (active); in assay [11] it was 43.6 µM (active); in assay [17] it was 54.9 µM (active); in assay [13], 49 µM (active); in assay [15] it was 43.6 µM (active); in assay [9], 43.6 µM (active). The Potency in assay [12] was 43.6 µM (active); in assay [1], 48.6 µM (active); in assay [10], 43.3 µM (active); in assay [2] it was 27.5 µM (active). Besides, the result in [7] was inactive. In addition, the Potency result in assay [14] is “inactive”.
